From PMC11062913

Key:
[1] = molecular target: DNA-directed RNA polymerase II subunit RPB7 (UniProt P62487); experiment: cross-link between two proteins; cross-linking mass spectrometry
Histone H2A type 1 [2] = molecular target: Histone H2A type 1 (UniProt P06897); experiment: as above
Histone H2B 1.1 = Histone H2B 1.1 (UniProt P02281); experiment: as above
Histone H3.2 [3] = molecular target: Histone H3.2 (UniProt P84233); experiment: as above
[4] = molecular target: Transcription elongation factor SPT4 (UniProt P63272); experiment: cross-link between two proteins; cross-linking mass spectrometry; two-hybrid or complementation screen
Histone H2A type 1 [5] = molecular target: Histone H2A type 1 (UniProt P06897); experiment: cross-linking mass spectrometry
Histone H3.2 [6] = molecular target: Histone H3.2 (UniProt P84233); experiment: cross-linking mass spectrometry
Histone H4 = Histone H4 (UniProt P62799); experiment: cross-linking mass spectrometry
[7] = molecular target: Transcription elongation factor A protein 1 (UniProt P23193); experiment: cross-link between two proteins; cross-linking mass spectrometry

Transcription elongation factor SPT5, O00267
listed as a hit [1]: yes | listed as a hit (Histone H2A type 1 [2]): yes | listed as a hit (Histone H2B 1.1): yes | listed as a hit (Histone H3.2 [3]): yes | listed as a hit [4]: yes

DNA-directed RNA polymerase II subunit RPB7, P62487
listed as a hit (Histone H3.2 [3]): yes

Histone H2B 1.1, P02281
listed as a hit (Histone H2A type 1 [5]): yes | listed as a hit (Histone H3.2 [6]): yes | listed as a hit (Histone H4): yes

Histone H2A type 1, P06897
listed as a hit (Histone H3.2 [6]): yes | listed as a hit (Histone H4): yes | listed as a hit [7]: yes

Transcription elongation factor A protein 1, P23193
listed as a hit (Histone H3.2 [3]): yes

Histone H4, P62799
listed as a hit (Histone H3.2 [3]): yes
